Drawing on PubChem BioAssay, this text covers outcome, potentiation and inhibition for 15 compounds.

The test system of assay [1] is TRPC4 beta (transient receptor potential cation channel C4), mouse. In words: activators of mouse TRPC4 channel, confirmation, cell-based, Fluo4 calcium, HEK293 TRPC4beta/mu-opioid, duplicates, 10 µM (AID 2426;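 active means fluorescence ratio normalized to control raised more than 50% in primary screen plus both repeat runs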). Particulars: Fluo4 calcium fluorescence, at 10 µM; active compounds read high.
The test system of assay [2] is transient receptor potential cation channel C4 beta (TRPC4), mouse. The assay is described as follows: activators of mouse TRPC4 channel, confirmation, cell-based, second round, Fluo4, HEK293 TRPC4beta/mu-opioid, 1 µM (AID 2461). Particulars: Fluo4 calcium fluorescence, at 1 µM; active compounds read high.
In assay [3] the test system is TRPC4 (transient receptor potential cation channel C4 beta), mouse. In words: positive allosteric modulators of mouse TRPC4, confirmation, cell-based, second round, Fluo-4, HEK293 TRPC4beta/mu-opioid, 1 µM (AID 2554;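 active means primary screen hit whose fluorescence ratio, in both repeats, exceeds the weak agonist control mean by 3 SD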). The settings on record: DAMGO EC20, Fluo-4 calcium flux, at 1 µM; active compounds read high.
The subject of assay [4] is TRPC4 beta (transient receptor potential cation channel C4), mouse. In words: positive allosteric modulators of mouse TRPC4, confirmation, cell-based, Fluo-4, HEK293 TRPC4beta/mu-opioid (AID 2555;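 active means primary screen hit whose calcium fluorescence ratio, in both repeats, exceeds the weak agonist control mean by 3 SD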). The settings on record: DAMGO EC20, Fluo-4 calcium flux, at 10 µM; active compounds read high.
In assay [5] the target is Short transient receptor potential channel 4 (Mus musculus) (UniProt Q9QUQ5). The assay is described as follows: inhibitors of mouse TRPC4 channel, confirmation, cell-based, Fluo4, HEK293 TRPC4beta/mu-opioid (AID 2636;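 active means calcium signal cut by more than 3 SD below the full-agonist control yet still positive, in both repeats and the earlier primary screen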). Particulars: DAMGO, Fluo4 calcium flux, at 10 µM; active compounds read high.
Chain of Short transient receptor potential channel 4 (Mus musculus) (Q9QUQ5 whole entry, looked up): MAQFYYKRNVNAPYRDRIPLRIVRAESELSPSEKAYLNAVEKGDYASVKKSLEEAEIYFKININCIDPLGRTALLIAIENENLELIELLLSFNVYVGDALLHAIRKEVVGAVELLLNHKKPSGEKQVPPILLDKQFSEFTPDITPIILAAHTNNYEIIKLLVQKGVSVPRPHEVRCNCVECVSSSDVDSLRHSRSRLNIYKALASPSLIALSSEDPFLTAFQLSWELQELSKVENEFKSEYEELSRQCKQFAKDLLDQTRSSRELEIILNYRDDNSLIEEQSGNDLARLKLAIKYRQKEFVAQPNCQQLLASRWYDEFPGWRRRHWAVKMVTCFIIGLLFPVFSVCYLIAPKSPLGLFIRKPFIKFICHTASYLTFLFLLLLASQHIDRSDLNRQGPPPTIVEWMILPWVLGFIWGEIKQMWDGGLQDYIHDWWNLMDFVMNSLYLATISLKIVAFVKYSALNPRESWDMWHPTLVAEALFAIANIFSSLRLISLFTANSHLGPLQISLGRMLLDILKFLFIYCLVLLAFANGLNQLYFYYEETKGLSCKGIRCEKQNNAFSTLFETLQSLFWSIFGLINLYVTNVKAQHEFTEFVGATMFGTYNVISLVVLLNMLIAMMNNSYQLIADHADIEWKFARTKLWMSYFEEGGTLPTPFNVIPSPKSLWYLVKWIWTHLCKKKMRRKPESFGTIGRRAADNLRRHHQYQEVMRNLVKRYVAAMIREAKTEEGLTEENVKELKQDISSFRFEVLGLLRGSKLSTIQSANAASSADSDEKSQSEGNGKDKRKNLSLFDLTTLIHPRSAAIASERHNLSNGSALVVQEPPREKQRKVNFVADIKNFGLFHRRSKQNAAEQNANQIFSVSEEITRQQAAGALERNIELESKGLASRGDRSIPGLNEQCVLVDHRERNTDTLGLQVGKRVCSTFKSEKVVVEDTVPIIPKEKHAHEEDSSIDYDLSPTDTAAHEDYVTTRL
Assay [6] shares this target. In words: inhibitors of mouse TRPC4 channel, confirmation, cell-based, second round, Fluo4, HEK293 TRPC4beta/mu-opioid, 1 µM (AID 2637;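 active means calcium signal ratio cut to more than 3 SD under the fully stimulated control mean yet still positive, in both repeats and the primary screen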). Particulars: Fluo4 calcium flux, DAMGO, at 1 µM; active compounds read high.
Assay [7] shares this target. The assay is described as follows: mouse TRPC4 channel activators, dose response, cell-based, HEK293 TRPC4/mu-opioid, Fluo-4 calcium (AID 434937;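 active means primary screen activator hit with a dose response curve and TRPC4 channel activation at any tested dose; inactive means no activation, no dose response, or not a primary hit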).
For assay [8] the target is unchanged. In words: TRPC4 positive allosteric modulators, dose response, cell-based, HEK293 TRPC4/mu-opioid, Fluo-4 calcium, EC20 DAMGO (AID 434941;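 active means earlier screen potentiator hit that boosts the TRPC4 ion channel at some dose, with a dose response; inactive means no potentiation, no dose response, or not a prior hit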;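 further: calcium entry triggered by an EC20 dose of DAMGO at the co-expressed mu-opioid receptor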).
The target is the same in assay [9]. In words: mouse TRPC4 channel inhibitors, dose response, cell-based, HEK293 TRPC4/mu-opioid, Fluo-4 calcium (AID 434942;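 active means primary screen inhibitor hit that blocks the TRPC4 channel at some tested dose, yielding a dose curve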).
Assay [10] addresses Short transient receptor potential channel 6 (Mus musculus) (UniProt Q61143). In words: inhibition of mouse TRPC6 channel, confirmation, selectivity assay for TRPC4 inhibitor project, cell-based, HEK293, membrane potential dye, duplicate (AID 434948;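 active means active in primary screen and both duplicates, each dropping signal beyond three positive-control SD with fluorescence still positive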). Particulars: HEK293 TRPC6, membrane potential dye fluorescence, at 10 µM, stimulated with maximal-effect acetylcholine; active compounds read high.

For assay [11] the target is unchanged. In words: activation of mouse TRPC6 channel, confirmation, selectivity assay for TRPC4 activator project, cell-based, HEK293, membrane potential dye, duplicate (AID 434950;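 active means membrane potential signal rise above negative control mean plus 3 SD in both duplicates, also active in the earlier TRPC4 screen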). Particulars: HEK293 TRPC6, membrane potential fluorescence, at 10 µM; active compounds read high.
Assay [12] shares this target. The assay is described as follows: TRPC6 potentiation by TRPC4 potentiator hits, confirmation, selectivity assay for TRPC4 potentiator project, HEK293 cells, membrane potential dye, duplicate (AID 434952;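 active means compound raising the membrane signal above positive-control mean plus 3 SD in both repeats, and a primary screen hit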). The settings on record: HEK293 TRPC6, membrane potential dye fluorescence, at 10 µM, maximal acetylcholine added after compound; active compounds read high.
Assay [13] concerns the target Short transient receptor potential channel 4 (Mus musculus) (UniProt Q9QUQ5). The assay is described as follows: calcium flux activators in TRPC4/5HT1a cells, counter-screen for TRPC4 activator project, cell-based, second counter screen, HEK293 TRPC4/5HT1a, Fluo-4 (AID 434977;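 active means calcium signal rise above buffer-control mean plus 5 SD in both duplicates, and also a hit in the primary screen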). Particulars: Fluo-4 calcium flux, at 10 µM; active compounds read high.
Assay [14] in a line: calcium flux inhibitors in TRPC4/5HT1a cells, confirmation, counter-screen for TRPC4 inhibitor project, cell-based, second counter screen, HEK293 TRPC4/5HT1a, Fluo-4 (AID 434978;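 active means primary screen active whose calcium signal fell more than 3 SD beyond the full-serotonin control mean in both duplicate plates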;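 on outcome: serotonin given first at submaximal then at maximal dose after compound preincubation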). Particulars: Fluo-4 calcium flux, at 10 µM, serotonin added to trigger calcium flux; active compounds read high.
The test system of assay [15] is TRPC4 (mouse), co-expressed with 5HT1a in HEK293. In words: calcium flux potentiators in TRPC4/5HT1a cells, confirmation, counter-screen for TRPC4 potentiator project, cell-based, second counter screen, HEK293 TRPC4/5HT1a, Fluo-4 (AID 434979;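 active means signal rise over 3 SD above mean of control wells given weak agonist, in both repeats and first screen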). The settings on record: Fluo-4 calcium flux, at 10 µM, serotonin added at its EC20 dose; active compounds read high.
The nature of assay [16]: calcium flux activation in mu-opioid HEK293 cells, confirmation, counter-screen for TRPC4 activator project, cell-based, HEK293 mu-opioid receptor line (AID 449723;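 active means hit in primary screen, with calcium signal over 5 SD above buffer well mean in both duplicates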;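 further: counter screen cells carry the mu-opioid receptor alone and lack TRPC4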). Particulars: Fluo-4 calcium fluorescence, at 10 µM; active compounds read high.
Assay [17] is described as follows: calcium flux enhancement in mu-opioid HEK293 cells, confirmation, counter-screen for TRPC4 allosteric potentiator project, cell-based, HEK293 mu-opioid receptor line (AID 449724;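 active means calcium signal rise more than 3 SD above the low-dose agonist control mean, in both duplicate plates and the primary screen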;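 further: HEK293 cells carrying mu-opioid receptor only with no TRPC4 channel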). Particulars: Fluo-4 calcium flux, at 10 µM, compound added before EC20 DAMGO stimulus; active compounds read high.

For part of these data: Measured potencies and affinities stand elsewhere. Calls of active or inactive are those of the source.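 How the source made its calls, unless noted: active means primary screen active and over 50% activation in each of two duplicate runs; inactive means the rest.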

Chain of Short transient receptor potential channel 6 (Mus musculus) (Q61143 whole entry, looked up): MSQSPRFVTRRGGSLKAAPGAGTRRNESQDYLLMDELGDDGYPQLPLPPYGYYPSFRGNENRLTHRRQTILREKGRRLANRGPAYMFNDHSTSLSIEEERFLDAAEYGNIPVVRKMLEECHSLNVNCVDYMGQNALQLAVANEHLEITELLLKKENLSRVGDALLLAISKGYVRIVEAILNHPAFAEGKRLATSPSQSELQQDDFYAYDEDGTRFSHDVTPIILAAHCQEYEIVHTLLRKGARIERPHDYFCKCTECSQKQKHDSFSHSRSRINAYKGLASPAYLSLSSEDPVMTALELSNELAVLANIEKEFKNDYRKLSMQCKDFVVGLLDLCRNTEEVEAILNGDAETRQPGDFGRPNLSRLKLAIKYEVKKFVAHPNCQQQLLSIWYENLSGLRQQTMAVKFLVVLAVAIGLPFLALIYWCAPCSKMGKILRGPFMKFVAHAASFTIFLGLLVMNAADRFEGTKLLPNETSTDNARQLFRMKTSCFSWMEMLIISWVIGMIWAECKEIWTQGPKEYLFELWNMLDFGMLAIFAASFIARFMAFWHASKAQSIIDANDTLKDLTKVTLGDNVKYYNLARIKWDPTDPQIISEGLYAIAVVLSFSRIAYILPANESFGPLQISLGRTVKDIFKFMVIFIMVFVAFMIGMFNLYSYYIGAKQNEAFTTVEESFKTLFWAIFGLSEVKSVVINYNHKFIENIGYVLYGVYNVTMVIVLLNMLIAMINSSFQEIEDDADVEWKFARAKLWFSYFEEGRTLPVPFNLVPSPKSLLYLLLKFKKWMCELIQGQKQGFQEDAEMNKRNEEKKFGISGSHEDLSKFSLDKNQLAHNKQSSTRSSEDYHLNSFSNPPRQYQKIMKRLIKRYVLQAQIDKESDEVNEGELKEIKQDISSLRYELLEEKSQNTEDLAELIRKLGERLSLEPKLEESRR

In the case of `Cc1noc(C)c1COC(=O)[C@@H](NC(=O)c1ccccc1Cl)C(C)C`, the outcome in [1], in assay [2], in assay [3], in assay [4], in [5] and in assay [6] was inactive. Besides, the outcome in assay [7], in assay [8], in assay [9], in assay [10], in assay [11] and in assay [12] was inactive. Besides, the outcome in assay [13], in [14], in assay [15], in [16] and in [17] was inactive.
For the compound `CCOc1ccc(-n2cnnn2)cc1S(=O)(=O)NCc1ccccc1`, the outcome in assay [1], in assay [2], in assay [3], in assay [4], in assay [5] and in assay [6] was inactive. Besides, the result in [7], in [8], in assay [9], in [10], in [11] and in assay [12] was inactive. The outcome in assay [13], in assay [14], in assay [15], in [16] and in assay [17] was inactive.
With `COc1cccc(N2C(=O)CC(N3CCN(CCN=CC4=C(O)CC(C)(C)CC4=O)CC3)C2=O)c1` (stereo not given), the outcome in [1], in assay [2], in assay [3], in assay [4], in assay [5] and in assay [6] was inactive. Moreover, the result in assay [7], in assay [8], in assay [9], in assay [10], in assay [11] and in [12] was inactive. Also, the result in assay [13], in [14], in assay [16] and in [17] was inactive. Further, in [15], the potentiation was 15.8% (active).
Turning to `COc1cc2nc(=S)n3[nH]c(CCn4nc(C)cc4C)nc3c2cc1OC`, the result in assay [1], in assay [2], in assay [3], in assay [4], in assay [5] and in [6] was inactive. For the same compound, the result in assay [7], in assay [8], in assay [9], in assay [10], in assay [11] and in [12] was inactive. For the same compound, the outcome in assay [13], in assay [14], in assay [15], in [16] and in assay [17] was inactive.
For `O=C(NCc1ccccc1Cl)/C(=C\c1cccnc1)NC(=O)c1ccccc1`, the outcome in assay [1], in assay [2], in assay [3], in [4], in assay [5] and in assay [6] was inactive. For the same compound, the outcome in assay [7], in assay [8], in [9], in [10], in [11] and in assay [12] was inactive. Also, the result in [13], in [14], in [15], in [16] and in assay [17] was inactive.
Take `Oc1c(Br)cc(C2N=C(c3ccccc3Cl)NO2)cc1Br` (stereo not given): the outcome in [1], in assay [2], in assay [3], in assay [4], in assay [5] and in assay [6] was inactive. Besides, the result in assay [7], in assay [8], in assay [9], in [10], in assay [11] and in assay [12] was inactive. Moreover, the outcome in [13], in assay [14], in assay [15], in assay [16] and in assay [17] was inactive.
`CCc1nc2ccccc2n1Cc1ccc(F)cc1`: the result in [1], in assay [2], in assay [3], in [4], in assay [5] and in assay [6] was inactive. In addition, the outcome in assay [7], in assay [8], in assay [9], in [10], in assay [11] and in [12] was inactive. Also, the outcome in assay [13], in assay [14], in assay [15], in assay [16] and in [17] was inactive.
`C/C=C(/C)C(=O)O[C@@H]1c2cc(OC)c(OC)c(OC)c2-c2c(cc3c(c2OC)OCO3)C[C@H](C)[C@]1(C)O`: the result in assay [1], in assay [2], in assay [3], in assay [4], in [5] and in assay [6] was inactive. Moreover, the outcome in assay [7], in assay [8], in [9], in [10], in assay [11] and in [12] was inactive. In addition, the result in [13], in assay [14], in assay [15], in assay [16] and in [17] was inactive.
For `CCN(C(=O)c1cnc(NC(C)C)cc1C(F)(F)F)c1ccc(Cl)cc1Cl`, the outcome in [1], in assay [2], in assay [3], in assay [4], in assay [6] and in [7] was inactive. Further, the result in [8], in assay [9], in assay [10], in assay [11], in assay [12] and in assay [13] was inactive. Further, the result in assay [15], in assay [16] and in assay [17] was inactive. Further, the inhibition in [5] was 91% (active); in assay [14], 44.8% (active).
As to `CCOC(=O)c1c(NC(=O)COC(=O)CCOc2ccc(OCC)cc2)sc(C(=O)N(C)C)c1C`, the result in assay [1], in assay [2], in assay [5], in assay [6], in [7] and in assay [8] was inactive. For the same compound, the result in assay [9], in assay [10], in [11], in assay [12], in [13] and in assay [14] was inactive. In addition, the result in assay [16] and in assay [17] was inactive. The potentiation in [3] is 22% (active); in assay [4], 32% (active); in assay [15], 81.1% (active).
Take `COc1ccc(-n2ncc3c(N4CCc5ccccc54)ncnc32)cc1`: the outcome in assay [1], in assay [2], in assay [3], in [4], in assay [5] and in [6] was inactive. Moreover, the result in assay [7], in [8], in assay [9], in assay [10], in assay [11] and in assay [12] was inactive. Besides, the outcome in assay [13], in assay [14], in assay [15], in assay [16] and in assay [17] was inactive.
Take `CCOCCCn1cnc2c(c1=O)c1nc3ccccc3nc1n2-c1ccc(C)cc1`: the outcome in assay [1], in assay [2], in assay [3], in assay [4], in [5] and in assay [6] was inactive. Also, the outcome in [7], in assay [8], in [9], in assay [10], in assay [11] and in [12] was inactive. The outcome in assay [13], in assay [14], in [15], in assay [16] and in [17] was inactive.
Consider `COC1=C(C)C(O)=C(C(=O)/C=C/c2ccccc2)C(=O)C1(C)C`, for which the result in assay [1], in [2], in assay [3], in assay [4], in assay [5] and in assay [6] was inactive. Moreover, the outcome in assay [7], in assay [8], in assay [9], in [10], in assay [11] and in assay [12] was inactive. Moreover, the outcome in assay [13], in assay [14], in assay [15], in assay [16] and in assay [17] was inactive.
With `CN1CCN(CCCNC(=O)CN2C(=O)COc3ccccc32)CC1`, the result in [1], in [2], in assay [3], in assay [4], in [6] and in assay [7] was inactive. The result in assay [8], in [9], in [10], in [11], in assay [12] and in [13] was inactive. Also, the outcome in assay [14], in assay [15], in assay [16] and in assay [17] was inactive. Further, the inhibition in assay [5] is 77% (active).
Take `COc1ccc(-c2cc(C3CCN(c4cc(Cl)nc(N)n4)CC3)[nH]n2)cc1`: the outcome in assay [1], in assay [2], in assay [3], in assay [5], in assay [6] and in [7] was inactive. For the same compound, the result in assay [8], in [9], in assay [10], in assay [11], in [12] and in assay [13] was inactive. In addition, the outcome in assay [14], in assay [16] and in assay [17] was inactive. In addition, the potentiation is 20% (active) in [4] and 80.5% (active) in assay [15].
